In PubChem BioAssay AID1347041 (National Center for Advancing Translational Sciences (NCATS), 2019):
Among all 480,000 compounds or so, about 740 (0.15%) were called active. Rule as the data show it: active = activity change below about -30%; inconclusive = mostly about -25% to -30%; inactive = weaker than that. Many of the other results were omitted from the sample, so actives are more common in it than they were.

Molecular target: L-lactate dehydrogenase A chain (Homo sapiens) (UniProt P00338)
Assay: qHTS assay for inhibitors of human lactate dehydrogenase;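 also: values are at about 110 or 230 µM; plate controls were DMSO wells for no effect and wells without enzyme for full effect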
Conditions: purified LDHA, NADH/diaphorase-resazurin fluorescence; active compounds read low
Source text: LDH is a key glycolytic enzyme that catalyzes the final step in the glycolytic pathway, reducing pyruvate to lactate and regenerating NAD+ equivalents necessary for continued glycolysis. LDHA has been linked to the carcinogenesis and malignancy in numerous forms of cancers and many other diseases. Consequently, both pharma and academia have invested in significant research efforts to identify small molecule therapeutics. Such attempts have been stalled or abandoned due to limited success in discovering potent and drug-like inhibitors that can be utilized to validate LDHA in vivo as a drug target, a necessary step toward advancing such a molecule towards the clinic Towards this goal we designed and performed a quantitative high-throughput screening (qHTS) campaign to discover novel compounds that are potent inhibitors of LDHA enzyme activity and cancer cell line growth.
The assay was optimized to 1536-well plates. Briefly, 3 µL of human lactate dehydrogenase 5 (#A38558H, Meridian Life Science, Inc., Memphis, TN) in LDH assay buffer (200 mM Tris HCl pH 7.4, 100 microM EDTA and 0.01% Tween-20) was added to a black solid bottom 1536-well assay plate (Greiner Bio-One) using a BioRAPTR FRD dispenser (Beckman Coulter, Brea, CA). A 1536-well pintool dispenser outfitted with 20 nL pins (Wako Automation, San Diego, CA) was used to transfer 23 nL of DMSO-solubilized compound (both library and vehicle controls) to each 1536-well assay plate. Following compound transfer, 1 µL of substrate solution containing NADH and sodium pyruvate (Sigma-Aldrich, St. Louis, MO) in LDH assay buffer was dispensed via BioRAPTR FRD to initiate the reaction. Final concentrations in the 4 microL reaction volume were 2 nM LDHA enzyme, 0.06 mM NADH and 0.2 mM sodium pyruvate. Following a 5 minute incubation period at room temperature, 1 µL of detection reagent (C. kluyveri diaphorase (Sigma-Aldrich) and resazurin sodium salt (Sigma-Aldrich) in LDH assay buffer) was added to a total volume of 5 µL. Final concentrations of detection reagents were 0.133 mg/mL diaphorase and 37 µM resazurin. Plates were immediately transferred to a ViewLux microplate imager (PerkinElmer, Waltham, MA), and any resulting resorufin fluorescence was measured (ex540, em590 nm) at 0 and 20 minutes. Fluorescence was normalized using enzyme-free and DMSO-treated control wells on each plate.

SMILES	activity change
COc1ccc2oc(=O)c(S(=O)(=O)N3CCCCCC3)cc2c1	-6.37% (inactive)
COc1cccc2cc(C(=O)N3CCN(c4cccc(C(F)(F)F)c4)CC3)c(=O)oc12	3.43% (inactive)
Cc1nc2cc(NC(C)C(=O)Nc3ccccc3Cl)ccc2o1 (stereo not given)	-7.75% (inactive)
c1ccc(Oc2ncnc3scc(-c4ccc(-c5ccccc5)cc4)c23)cc1	2.38% (inactive)
CN1CCN(CCCCOc2ccccc2-c2ccccc2)CC1	-36.2% (active)
Cc1ccc(OCC(=O)OCc2cc(=O)n3nc(C4CC4)sc3n2)cc1	-4.61% (inactive)
Cc1nc(-c2ccc(F)cc2)c(CC(=O)Nc2cc(S(=O)(=O)N3CCCCC3)ccc2C)s1	-0.452% (inactive)
CCN(CC(=O)N(C)C)Cc1ccc(F)c2cccnc12	0.454% (inactive)
Cc1cc(OC(=O)c2c(Cl)cccc2Cl)nc(C)n1	-6.35% (inactive)
C=CC(=O)OCCOCCOCCOCCOC(=O)C=C	-3.09% (inactive)
CCN(CC)C(=O)c1ccc(CSC(F)F)o1	-3.64% (inactive)
CCCCCCCCCOc1ccc(C(=O)c2ccccc2)cc1	2.28% (inactive)
CCCn1c(N)c(-c2csc(Nc3ccc(F)cc3)n2)c(=O)n(C)c1=O	2.91% (inactive)
CCc1nn2c(=O)cc(CN(CC)Cc3ccc(OC)cc3)nc2s1	0.31% (inactive)
CC1=C(C(=O)Nc2cccc(C)c2C)C(c2ccc(C)cc2)NC(=O)N1 (stereo not given)	-9.14% (inactive)
Cc1oc(-c2ccccc2)nc1CC(=O)N(C)CC(=O)Nc1cccc2ccccc12	-30.2% (active)
Fc1cccc(Cl)c1CNc1ccc(Cl)cc1	11.8% (inactive)
O=C(COc1c(I)cc(Cl)c2cccnc12)N1CCCC1	-11.3% (inactive)
O=C(CSc1ccccc1F)c1ccc2c(c1)-c1ccccc1C2	10.6% (inactive)
O=C(CCC1NC(=O)c2ccccc2NC1=O)NC1CCCC1 (stereo not given)	-4.57% (inactive)

SMILES	activity change
O=C(CCc1ncc(-c2ccccc2F)o1)NCc1ccc2c(c1)OCO2	9.36% (inactive)
Cc1cc(C)c(/C=N/NC(=O)c2ccccc2)c(C)c1	4.2% (inactive)
CC(C)CCn1c(=O)[nH]c(=O)c2c3c(cnc21)C(=O)CC(c1ccc(F)cc1)C3 (stereo not given)	8.23% (inactive)
NS(=O)(=O)c1ccc(N2C(=O)C3C4CC(C(Br)C4Br)C3C2=O)cc1 (stereo not given)	-58.8% (active)
Cc1ccsc1/C=N/n1c(=S)[nH]nc(C)c1=O	-32.7% (active)
O=C(O)CCC(=O)O	0.526% (inactive)
CCN(CC(=O)NCc1cccs1)C(=O)c1cccc(S(=O)(=O)N(C)c2ccc(C)cc2)c1	2.57% (inactive)
Cn1c(=O)n(C)c2cc(SCc3ccco3)c(NC(=O)c3ccc(C(C)(C)C)cc3)cc21	-5.57% (inactive)
CC(C)(C)c1ccc(-c2nnc(SCC(=O)NC(=O)NC3CCCC3)n2Cc2ccco2)cc1	9.16% (inactive)
O=C1CN(CC(=O)Nc2c(Cl)cc(Cl)cc2Cl)CCN1	-9.74% (inactive)
O=C(c1n[nH]c(=O)c2ccccc12)N1CCN(S(=O)(=O)c2ccccc2F)CC1	12.5% (inactive)
O=C(N/N=C/c1ccccc1OCCOc1ccc([N+](=O)[O-])cc1)Nc1ccccc1	-7.59% (inactive)
O=C(NN=Cc1ccccc1O)NN=Cc1ccccc1O	-72% (active)
Cc1ccccc1CSc1nc(=O)c2c(n1C)NC(=O)CC2c1ccc(OCC(N)=O)cc1 (stereo not given)	2.91% (inactive)
O=C(c1ccc[nH]1)c1cc2cc(Br)ccc2o1	-2.8% (inactive)
COC(=O)c1cc(NCC(=O)N2CCNC2=O)ccc1Cl	-2.4% (inactive)
COc1ccc(-c2csc(-c3cc4c([nH]c3=O)CC(c3ccco3)CC4=O)n2)cc1F (stereo not given)	6.35% (inactive)
CCOC(=O)c1c(C)[nH]c(C(=O)COc2cc(Cl)ccc2Cl)c1C	-3.64% (inactive)
Cc1ccc(-c2nnn(Cc3csc(-c4ccccc4Cl)n3)n2)cc1	-3.25% (inactive)
O=C(O)Cc1ccc(F)c2ccccc12	2.09% (inactive)

SMILES	activity change
Cc1cc(Nc2ccccc2)n2nc(Cc3ccc(Cl)cc3)nc2n1	-32.3% (active)
CCN(CC)CCNC(=O)c1ccc2nc(C)c(C)nc2c1	1.31% (inactive)
CCCn1c(N2CCN(C(=O)c3cccc(OC)c3)CC2)nc2sc3c(c2c1=O)CCCC3	-1.23% (inactive)
O=[N+]([O-])c1cc(S(=O)(=O)Nc2ccccc2NS(=O)(=O)c2cccs2)ccc1Cl	13.9% (inactive)
Cc1[nH]c2ccccc2c1C(=O)C(C)Sc1ccc2c(c1)OCCCO2 (stereo not given)	7.43% (inactive)
CC1CCN(C(=O)C(C)n2cnc3c2c(=O)n(C)c(=O)n3C)CC1 (stereo not given)	1.51% (inactive)
Cc1ccc(-c2nc(CS(=O)CC(=O)Nc3ccc(C)c(C)c3)cs2)cc1 (stereo not given)	0.528% (inactive)
O=C(O)CCC(=O)Nc1ccc2c(C(C(=O)O)N3CCN(c4ccccc4)CC3)c[nH]c2c1 (stereo not given)	-5.22% (inactive)
COc1ccc(OCCOC(=O)c2nn(C)c(=O)c3ccccc23)cc1	0.361% (inactive)
Cc1ccc(N(CC(=O)N2CCN(C/C=C/c3ccccc3)CC2)S(C)(=O)=O)cc1	-0.0793% (inactive)
COC(=O)c1ccc(C2C(C#N)=C(N)Oc3c2ccc2ccccc32)cc1 (stereo not given)	-5.14% (inactive)
O=C(NC1(C(F)(F)F)C(=O)Nc2c1c(=O)[nH]c(=O)n2Cc1ccco1)c1ccco1 (stereo not given)	-33.9% (active)
Cc1ccc(C)c(-n2c3c(cc(C#N)c2=O)C(=O)CC(c2ccccc2)C3)c1 (stereo not given)	-0.429% (inactive)
Cc1ccc(/C=C(/C#N)C(=O)c2ccsc2)cc1C	4.55% (inactive)
Cc1nc2cc(NC(=O)COc3ccccc3C(C)(C)C)ccc2o1	3.35% (inactive)
CC1CCCN(CCOCCOc2ccccc2-c2ccccc2)C1 (stereo not given)	-8.67% (inactive)
O=C(NCc1ccco1)NNc1nc2c(-c3ccccc3)nnn2c2ccccc12	0.688% (inactive)
CCN(CC)S(=O)(=O)c1ccc(N2CCCC2)c(NS(=O)(=O)c2cccs2)c1	-11.2% (inactive)
O=C(Cc1ccsc1)NCCc1ccccc1	-0.295% (inactive)
CC1(C)CC(N2CCN(C(c3ccccc3)c3ccccc3)CC2)=CC(=[N+]2CCCCC2)C1	-64.6% (active)
